From PubChem BioAssay AID743360 (Molecular Libraries Program, Specialized Chemistry Center, …, 2014) come the findings set out here.

SMILES strings stand for the structures. Values without a mark were called inactive. Calls of active or inactive are those of the source.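 The calls were made as follows: active = calcium retention capacity relative to untreated control above about 1.1 ratio (limit read from the data); inactive = the rest.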

The nature of this assay: mtPTP inhibition via calcium retention, dose response, biochemical, dry powder samples, uHTS hits, Calcium Green-5N (AID 743360). The note with it: isolated mitochondria, Ca retention capacity.
`Cc1cc(NC(=O)c2ccc(-n3cnnc3)cc2)no1`: the CRC/CRC0 ratio at 12.5 uM (higher = more inhibition) was more than 1.

As to `CN1CCN(c2ccc(NS(=O)(=O)c3ccc(F)c(Cl)c3)cc2)CC1`, the CRC/CRC0 ratio at 12.5 uM (higher = more inhibition) was 1.08.

Turning to `O=S(=O)(Nc1ccc(CN2CCCCC2)cc1)c1ccc(F)c(Cl)c1`, the CRC/CRC0 ratio at 12.5 uM (higher = more inhibition) was 1.07.

`O=S(=O)(Nc1ccc(CN2CCCCC2)cc1)c1cc(Cl)cc(Cl)c1`: the CRC/CRC0 ratio at 12.5 uM (higher = more inhibition) is 1.07.

On to `O=C(Nc1ccc(F)cc1F)c1cc(-c2ccccc2)on1`, for which the CRC/CRC0 ratio at 12.5 uM (higher = more inhibition) was more than 1.

Take `O=C(Nc1ccc(N2CCCCC2)cc1)c1cccc(OCc2ccccc2)c1`: the CRC/CRC0 ratio at 12.5 uM (higher = more inhibition) is 1.01.

Take `Cc1ccc(-c2cc(C(=O)Nc3cccc(Cl)c3)no2)cc1`: the CRC/CRC0 ratio at 12.5 uM (higher = more inhibition) is more than 1.

As to `Cc1ccc(Cl)cc1NC(=O)c1cc(-c2cccc(O)c2)on1`, the CRC/CRC0 ratio at 12.5 uM (higher = more inhibition) is 9.18 (active).

`COc1ccc(Cl)cc1S(=O)(=O)Nc1ccc(CCN2CCCCC2)cc1`: the CRC/CRC0 ratio at 12.5 uM (higher = more inhibition) is 1.07.

As for `COc1ccc(Cl)cc1C(=O)Nc1ccc(N2CCOCC2)cc1`, the CRC/CRC0 ratio at 12.5 uM (higher = more inhibition) is more than 1.

As for `CN1CCN(Cc2ccc(NS(=O)(=O)c3cc(Cl)cc(Cl)c3)cc2)CC1`, the CRC/CRC0 ratio at 12.5 uM (higher = more inhibition) is 1.1.

As for `O=S(=O)(Nc1ccc(CCN2CCCCC2)cc1)c1cc(Cl)cc(Cl)c1`, the CRC/CRC0 ratio at 12.5 uM (higher = more inhibition) was 1.17 (active).

Consider `COc1ccc(Cl)cc1S(=O)(=O)Nc1ccc(CN2CCCCC2)cc1`, for which the CRC/CRC0 ratio at 12.5 uM (higher = more inhibition) was 1.05.

For the compound `O=C(Nc1cccc(Cl)c1)c1cc(-c2ccccc2)on1`, the CRC/CRC0 ratio at 12.5 uM (higher = more inhibition) was more than 1.

As to `CC(C)c1cc(C(=O)Nc2ccc(F)cc2F)no1`, the CRC/CRC0 ratio at 12.5 uM (higher = more inhibition) is 1.09.

Consider `COc1ccc(Cl)c(C(=O)Nc2ccc(CN3CCN(C(=O)OC(C)(C)C)CC3)cc2)c1`, for which the CRC/CRC0 ratio at 12.5 uM (higher = more inhibition) was 1.37 (active).

For the compound `COc1ccc(Cl)cc1C(=O)Nc1ccc(CCN2CCN(C)CC2)cc1`, the CRC/CRC0 ratio at 12.5 uM (higher = more inhibition) was 1.37 (active).

As to `CN1CCN(CCc2ccc(NS(=O)(=O)c3cccc(Cl)c3)cc2)CC1`, the CRC/CRC0 ratio at 12.5 uM (higher = more inhibition) is more than 1.

Regarding `CN1CCN(CCc2ccc(NS(=O)(=O)c3cc(Cl)cc(Cl)c3)cc2)CC1`, the CRC/CRC0 ratio at 12.5 uM (higher = more inhibition) is 1.09.

`CN1CCN(c2ccc(NC(=O)c3cccc(OCc4ccccc4)c3)cc2)CC1`: the CRC/CRC0 ratio at 12.5 uM (higher = more inhibition) was 1.52 (active).

For `O=C(Nc1ccc(OCc2ccccc2)c(Cl)c1)c1cc(-c2cccc(O)c2)on1`, the CRC/CRC0 ratio at 12.5 uM (higher = more inhibition) is more than 1.

Take `CN1CCN(Cc2ccc(NC(=O)c3cccc(OCc4ccccc4)c3)cc2)CC1`: the CRC/CRC0 ratio at 12.5 uM (higher = more inhibition) was 2.26 (active).

Consider `COc1ccc(NC(=O)c2cc(-c3ccc(Cl)cc3)on2)cc1Cl`, for which the CRC/CRC0 ratio at 12.5 uM (higher = more inhibition) is more than 1.

On to `COc1ccc(Cl)c(C(=O)Nc2ccc(CCN3CCCCC3)cc2)c1`, for which the CRC/CRC0 ratio at 12.5 uM (higher = more inhibition) is more than 1.

Take `CN1CCN(c2ccc(NS(=O)(=O)c3cc(Cl)cc(Cl)c3)cc2)CC1`: the CRC/CRC0 ratio at 12.5 uM (higher = more inhibition) was 1.11 (active).

Turning to `COc1cccc(-c2cc(C(=O)Nc3cc(Cl)ccc3C)no2)c1`, the CRC/CRC0 ratio at 12.5 uM (higher = more inhibition) is 1.08.

With `COc1ccc(Cl)cc1C(=O)Nc1ccc(CCN2CCCCC2)cc1`, the CRC/CRC0 ratio at 12.5 uM (higher = more inhibition) was 1.51 (active).

In the case of `COc1ccc(Cl)cc1C(=O)Nc1ccc(CCN2CCOCC2)cc1`, the CRC/CRC0 ratio at 12.5 uM (higher = more inhibition) is 1.23 (active).

As to `O=C(Nc1ccc(CN2CCCCC2)cc1)c1cccc(OCc2ccccc2)c1`, the CRC/CRC0 ratio at 12.5 uM (higher = more inhibition) was 3.54 (active).

As for `C[C@@H]1CCC[C@H](C)N1CCCC(=O)c1ccc(Br)cc1`, the CRC/CRC0 ratio at 12.5 uM (higher = more inhibition) is 1.01.

As to `COc1ccc(Cl)cc1C(=O)Nc1ccc(CCN2CCN(C(=O)OC(C)(C)C)CC2)cc1`, the CRC/CRC0 ratio at 12.5 uM (higher = more inhibition) is 1.37 (active).

Take `Cc1cc(NC(=O)c2cc(-c3ccc(F)cc3)on2)no1`: the CRC/CRC0 ratio at 12.5 uM (higher = more inhibition) is more than 1.

In the case of `COc1ccc(NC(=O)c2cc(Cl)cc(Cl)c2OC)cc1`, the CRC/CRC0 ratio at 12.5 uM (higher = more inhibition) is more than 1.
